Source: PubChem BioAssay
In the library only some 2.4% were active in any assay of this set; here they are far more common.
ELG1 repair inh – blocks ELG1-dependent DNA repair in HEK293T cells; HEK293T ELG1-luciferase reporter, luminescence, 16 h; DNA damage induced by 5-fluorouridine; Potency, µM (titrated, usually from 46.1 µM), actives largely listed as inhibitors; hit rate 2.3% among 330,000; AID 504467; also: nearly all actives have a fitted effect of over 55% in size
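DMSO vehicle served as the neutral condition. Each well held 2,000 cells given 5-fluorouridine plus compound; after 16 hr at 37 °C/5% CO2, ONE-Glo was added and luciferase measured 30 min later.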
Rango dissoc inh – prevents RanGTP from dissociating the Rango-importin beta complex | O95149+P62826 | Biochemical FRET Rango-importin beta, RanGTP-induced dissociation | Potency, µM (titrated, usually from 46.1 µM) | hit rate 0.071% among 340,000; calls by dose curve; also: nearly all actives have a fitted effect of over 45% in size
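Rango/importin beta premix (0.1/0.25 uM final), PBS + 1 mM DTT + 0.02% Tween-20 + 0.1% BSA; cpd 5 min RT; FRET pre-read; + RanGTP-RCC1 (0.6 uM Ran, 2 mM GTP, 0.2 uM RCC1); 45 min RT; FRET post-read, ex 430, em 486/530 nm.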
Rango complex inh – Rango-importin beta binding inhibition | Rango CFP/YFP FRET sensor + importin beta, 45 min | AID 540263 | Q14974 | Potency, µM (titrated, usually from 92.2 µM) | hit rate 0.031% among 340,000; calls by dose curve; also: nearly all actives have a fitted effect of over 15% in size
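FRET biosensor (snurportin 1 IBB flanked by EYFP and cerulean), 50 nM, with compound 5 min, then 0.125 microM importin beta in PBS, 1 mM DTT, 0.02% Tween-20, 0.1% BSA. CFP/YFP ratio read after 45 min at room temperature; pre-read flags interference.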
Tb PFK block – T. brucei PFK enzyme inhibition | O15648 | T. brucei PFK, ADP-Glo luminescence | Potency, µM (highest dose often 57.5 µM), hits mostly inhibitors | hit rate 0.17% among 330,000 | AID 485367; also: nearly all actives have a fitted effect of over 60% in size
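In TEA buffer at pH 8.0 with 5 mM MgCl2, enzyme (1.25 nM) converted F6P (0.5 mM) and ATP (0.1 mM) for 45 min at room temperature. ADP product was read by luciferase luminescence.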
PKM2 activator – increases activity of human pyruvate kinase M2; purified PKM2, Kinase-Glo ATP luminescence, activation; response scale: 0% is enzyme alone, no compound; Potency, µM (top dose mostly 57.5 µM), actives largely listed as activators; hit rate 0.34% among 260,000; AID 1631; also: nearly all actives have a fitted effect of over 55% in size
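hPK-M2, >95% pure; 0.1 mM ADP / 0.5 mM PEP final; imidazole pH7.2 buffer w/ 7 mM MgCl2, 50 mM KCl; 1 h RT; Kinase-Glo lum. Intermediate enzyme activity for dual inhibitor/activator qHTS.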
Tb PGK inh – T. brucei PGK inhibition; hit rate 0.043% among 380,000; PGK/GAPDH coupled, Kinase-Glo luminescence, 60 min; P07378; AID 602233; Potency, µM (series often up to 57.5 µM), hits mostly inhibitors; also: nearly all actives have a fitted effect of over 60% in size
Target sequence (P07378 whole entry, looked up): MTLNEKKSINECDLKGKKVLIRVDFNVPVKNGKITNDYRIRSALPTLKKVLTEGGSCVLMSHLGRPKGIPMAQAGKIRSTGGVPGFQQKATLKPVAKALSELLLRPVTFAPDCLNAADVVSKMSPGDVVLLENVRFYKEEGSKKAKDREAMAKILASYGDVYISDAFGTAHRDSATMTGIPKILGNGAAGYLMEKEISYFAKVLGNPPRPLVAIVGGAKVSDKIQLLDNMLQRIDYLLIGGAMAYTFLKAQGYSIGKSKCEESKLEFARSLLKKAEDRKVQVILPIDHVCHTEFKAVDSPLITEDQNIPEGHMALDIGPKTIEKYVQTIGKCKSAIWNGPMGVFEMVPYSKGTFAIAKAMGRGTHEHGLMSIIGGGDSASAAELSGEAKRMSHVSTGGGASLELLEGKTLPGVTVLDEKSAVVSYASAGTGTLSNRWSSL
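Recombinant glycosomal PGK reaction used 1,3-bisphosphoglycerate generated in-well by GAPDH (100nM final) in 100mM TEA pH 7.6, 5mM MgCl2, 0.01% Tween-20. After 60 minutes at room temperature, ATP was read by Kinase-Glo Plus luminescence end-point.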
Numbers stand for hits; - = inactive; ? = inconclusive; . = no result shown. Unless noted, calls follow the shape of the dose curve; as a rule, active = well fitted curve in the direction sought with a large enough effect; inconclusive = small, poorly fitted or top-dose-only effect, or another doubt; inactive = no such curve, though single readings can be large; an effect the other way counts as inactive or inconclusive.

SMILES | ELG1 repair inh | Rango dissoc inh | Rango complex inh | Tb PFK block | PKM2 activator | Tb PGK inh
Cc1nnc(NC(=O)CSc2ccc(-c3ccco3)nn2)s1 | - | - | - | - | 20µM | -
O=C(O)CSc1nnc(-c2ccc(O)cc2)o1 | . | . | . | . | . | -
CC1CCN(S(=O)(=O)c2ccc3c(c2)c(=O)c(C(=O)NCCc2ccccc2)cn3C)CC1 | . | . | . | . | . | -
Cc1ccc2c(C)nc(Nc3nc(CSc4nc5ccccc5[nH]4)cc(=O)[nH]3)nc2c1 | 4.61µM | - | - | - | - | .
CN(C)S(=O)(=O)N(CC(=O)Nc1ccc2ccccc2c1)c1ccccc1 | 23.1µM | - | - | - | - | -
COc1cc(CCC(=O)N2CCN(c3cccc(C)c3C)CC2)cc(OC)c1OC | 18µM | - | - | - | . | -
CCCCCOC(=O)c1[nH]c2c(c1C)C(=O)CC(c1ccco1)C2 (stereo not given) | - | - | - | - | 15.8µM | -
CC1(C)c2[nH]c3ccccc3c2C[C@@H]2C(=O)N(c3cc(F)ccc3F)C(=O)N21 | . | - | - | . | . | -
Cc1cc(C(=O)CSc2nc3ccc(Cl)cc3[nH]2)c(C)n1C | - | - | - | - | 15.8µM | -
Cc1cccc(C)c1NC(=S)NCCc1ccc(O)c(O)c1 | ? | - | - | - | 28µM | -
CCn1ncc(C2=NOC(C(=O)Nc3c(C)nn(Cc4ccc(F)cc4)c3C)C2)c1C (stereo not given) | 15µM | - | - | - | - | -
Cc1ccc(/C=c2/sc3nnc(-c4ccccc4Cl)n3c2=O)o1 | - | - | - | ? | 8.91µM | -
CCOc1ccccc1CNC(=O)Cn1nc(C)c2c(C)n(-c3ccc(C)cc3)nc2c1=O | 2.9µM | - | - | - | . | -
COc1ccc(/C=N/n2c(SC)nnc2-c2ccccc2)cc1C | . | - | - | . | - | -
Cn1c(=O)c2c(nc(N3CCN(Cc4ccccc4)CC3)n2CCCc2ccccc2)n(C)c1=O | 11.6µM | - | - | - | - | -
Cn1c(=O)[nH]c(=O)c2c1nc([N+](=O)[O-])n2Cc1ccccc1 | 15µM | - | ? | - | - | -
CCN(CC)C(=O)C1=C(C)N(Cc2ccc(OC)cc2)C(=O)C(CC(=O)NCCc2ccccn2)C1 (stereo not given) | . | . | . | . | . | -
CCN(CC)C(=O)C1CCN(c2cc(C)nc3c(-c4ccc(OC)c(OC)c4)c(C)nn23)CC1 | . | . | . | . | . | -
C/C=C/C=C\C(=O)Nc1cccc(C2=NOC3(C2)C[C@H](C(N)=O)N(C(=O)CC#N)C3)c1 (stereo not given in full) | - | - | - | - | 20µM | -
COc1cc(OC)c(NC(=O)CN(C)S(=O)(=O)c2ccc(-c3ccc(=O)[nH]n3)s2)cc1Cl | 6.51µM | - | - | - | . | -
Cc1n[nH]c(=O)c2c(NC(=O)CSc3nncn3C(C)C)oc(C)c12 | - | - | - | - | . | -
CC(C)C/C(O)=C/c1nc2cc(Cl)ccc2oc1=O | - | 15µM | ? | - | - | -
Cc1ccc(N/C(N)=N/c2nc3c(c(=O)[nH]2)CCCC3)c(C)c1 | - | - | - | - | - | .
COc1ccc(CCNC(=O)COc2ccc(S(=O)(=O)NC3CCCCC3)cc2Cl)cc1OC | 21µM | - | - | - | - | -
O=C1NC[C@@H](c2ccccc2)OC(=O)[C@@H](Cc2ccc(F)cc2)C/C=C\C[C@@H]1CC(=O)N(CCO)Cc1ccccc1 | 21µM | - | - | - | . | -
Cc1ccc(NC(=O)CSc2cn(CC(=O)N3CCCC3)c3ccccc23)cc1Cl | . | . | . | . | . | -
CCN1CCN(c2ncc3c(n2)CCN(Cc2cc(Br)cs2)C3)CC1 | . | . | . | . | . | -
Clc1ccc(CN2CCN(c3ncnc4scc(-c5cccs5)c34)CC2)cc1 | 23.1µM | - | - | - | - | -
COc1ccc(C(=O)N(c2ccc(C)cc2)S(=O)(=O)c2ccc(C)cc2)cc1 | . | . | . | . | . | -
